Data on 8 compounds can be found in PubChem BioAssay (NCI).

About 83,000 compounds went through this panel and 20% of them were active in at least one assay; those are over-represented in the sample as a whole.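 How to read the values: 0–100, growth inhibition (40 = 60% inhibited); 0, no net growth; -100 to 0, cell death (-40 = 40% of starting cells died; -100 = all dead).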 A number with no mark means an inactive call. The source made the active and inactive calls. Rule for the calls: active = growth percent below 10; inactive = the rest.

Among the test systems are DU-145 prostate; K-562 leukemia; MALME-3M melanoma; MDA-MB-231 breast; RXF 393 renal; SF-268 CNS; SF-295 CNS; SF-539 CNS; UACC-257 melanoma; M14 melanoma; HCT-15 colon; HT29 colon; SNB-75 CNS; SNB-19 CNS; U251 CNS; PC-3 prostate; SK-MEL-5 melanoma; UACC-62 melanoma; LOX IMVI melanoma; SK-MEL-28 melanoma.
What all share (experiment): NCI-60 one-dose screen, 48 h (100 = growth as untreated, 0 = no growth, -100 = all killed)
Conditions in all cases: 10 µM unless noted

As to `NC(=O)n1c(=O)n(-c2cccc(C(F)(F)F)c2)c(=O)c2cc(-c3ccc(F)cc3F)ccc21`, the growth in the assay with DU-145 prostate is 23.3%; in the assay on K-562 leukemia, 5.61% (active); in the assay on MALME-3M melanoma, -18.8% (active); with MDA-MB-231 breast it was -24% (active); with RXF 393 renal it was -2.52% (active); in the assay on SF-268 CNS, 16.6%. The growth in the assay with SF-295 CNS was -10.1% (active); with SF-539 CNS, 15.5%; in the assay on UACC-257 melanoma, -13.5% (active); in the assay with M14 melanoma, 11.1%; in the assay with HCT-15 colon it was 10.1%; in the assay with HT29 colon, 74.8%. The growth in the assay on SNB-75 CNS is -18.3% (active); in the assay with SNB-19 CNS, 11%; in the assay with U251 CNS, 6.64% (active); in the assay with PC-3 prostate it was -11.8% (active); with SK-MEL-5 melanoma, -59.7% (active); in the assay on UACC-62 melanoma, -6.78% (active). The growth with LOX IMVI melanoma was -28.3% (active); in the assay on SK-MEL-28 melanoma, 26.1%.

As for `Clc1ccc(CSc2nnc(-c3ccc(Cl)cc3)n2-c2ccccc2)cc1`, the growth in the assay on DU-145 prostate was 95.8%; in the assay on K-562 leukemia, 91.3%; in the assay on MALME-3M melanoma, 86.3%; in the assay on MDA-MB-231 breast, 77.7%; with RXF 393 renal, 57.1%; in the assay on SF-268 CNS, 70.2%. Further, the growth was 78.4% in the assay on SF-295 CNS; 65.1% with SF-539 CNS; 87.6% in the assay with UACC-257 melanoma; 85.4% in the assay with M14 melanoma; 93.3% with HCT-15 colon; 84% with HT29 colon. Moreover, the growth in the assay with SNB-75 CNS is -0.642% (active); in the assay on SNB-19 CNS it was 62%; with U251 CNS, 81.2%; with PC-3 prostate it was 71%; in the assay with SK-MEL-5 melanoma it was 94.3%; in the assay with UACC-62 melanoma, 85.8%. Also, the growth in the assay with LOX IMVI melanoma is 88.6%.

In the case of `CN1CCN(c2ccc(Nc3nc(NCCCNS(=O)(=O)c4cccc5ccccc45)c4sccc4n3)cc2)CC1`, the growth is -6.73% (active) in the assay with DU-145 prostate; 5.72% (active) in the assay with K-562 leukemia; -91.6% (active) with MALME-3M melanoma; -29% (active) with MDA-MB-231 breast; -87.1% (active) with RXF 393 renal; -24.1% (active) in the assay with SF-268 CNS. In addition, the growth with SF-295 CNS was -71.8% (active); in the assay on SF-539 CNS it was -92.1% (active); in the assay with UACC-257 melanoma it was -89% (active); in the assay with M14 melanoma, -81.9% (active); with HCT-15 colon, -32.8% (active); in the assay on HT29 colon it was -62.1% (active). The growth with SNB-75 CNS is -36.9% (active); in the assay with SNB-19 CNS, 35.7%; with U251 CNS, -74.4% (active); in the assay on PC-3 prostate it was 29.1%; with SK-MEL-5 melanoma, -95.3% (active); with UACC-62 melanoma, -61% (active). The growth in the assay with LOX IMVI melanoma is -85.2% (active).

Turning to `O=C(CSc1nc2ccccc2c(=O)n1CCc1ccccc1)Nc1ccc(S(=O)(=O)Nc2ccc(Cl)nn2)cc1`, the growth with DU-145 prostate is 105%; with K-562 leukemia, 87.2%; with MALME-3M melanoma, 96.5%; with MDA-MB-231 breast it was 94.7%; in the assay on RXF 393 renal it was 86.5%; in the assay with SF-268 CNS, 96.7%. The growth in the assay on SF-295 CNS was 95.3%; with SF-539 CNS, 92.3%; with UACC-257 melanoma, 99.3%; in the assay with M14 melanoma, 96.2%; with HCT-15 colon, 92.4%; in the assay with HT29 colon it was 117%. Besides, the growth in the assay with SNB-75 CNS was 78.7%; with SNB-19 CNS it was 92.2%; with U251 CNS it was 92.9%; in the assay on PC-3 prostate, 89.3%; with SK-MEL-5 melanoma, 98.6%; in the assay on UACC-62 melanoma, 84.6%. Besides, in the assay on LOX IMVI melanoma, the growth is 96.1%.

`C#CCOc1ccc(/C=N/Nc2nc(-c3ccc(OC)cc3)cs2)cc1`: the growth with DU-145 prostate is 78.7%; with K-562 leukemia, 47.7%; with MALME-3M melanoma, 83.9%; in the assay with MDA-MB-231 breast it was 91.3%; with RXF 393 renal, 99.1%; with SF-268 CNS, 87.2%. Also, the growth was 66.8% in the assay on SF-295 CNS; 97.3% with SF-539 CNS; 76.1% in the assay with UACC-257 melanoma; 93.1% in the assay on M14 melanoma; 80.1% with HCT-15 colon; 105% in the assay with HT29 colon. The growth in the assay with SNB-75 CNS was 86.2%; in the assay with SNB-19 CNS it was 87.8%; with U251 CNS it was 96.4%; in the assay on PC-3 prostate, 73.1%; in the assay on SK-MEL-5 melanoma, 70.1%; in the assay with UACC-62 melanoma, 67.1%. Further, the growth in the assay with LOX IMVI melanoma is 89.7%.

As to `O=C(CCCCCCN1CC(=O)N2[C@@H](c3ccccc3Br)c3[nH]c4ccccc4c3C[C@H]2C1=O)NO`, the growth with DU-145 prostate is 62.7%; with K-562 leukemia it was 22.6%; in the assay on MALME-3M melanoma, 14.4%; in the assay on MDA-MB-231 breast, 50%; with RXF 393 renal, 43.1%; in the assay with SF-268 CNS, 79.6%. Also, the growth in the assay with SF-295 CNS is 55.3%; in the assay with SF-539 CNS, 51%; in the assay on UACC-257 melanoma it was 39.9%; in the assay on M14 melanoma, 42.1%; with HCT-15 colon, 90.2%; in the assay with HT29 colon, 37.2%. Further, the growth was 21.8% in the assay on SNB-75 CNS; 55.4% in the assay with SNB-19 CNS; 44.7% in the assay on U251 CNS; 56% in the assay with PC-3 prostate; 30% in the assay with SK-MEL-5 melanoma; 21.6% in the assay with UACC-62 melanoma. Besides, the growth is -60.4% (active) with LOX IMVI melanoma and 31.6% in the assay with SK-MEL-28 melanoma.

`CS(=O)(=O)c1nccc(-c2c(-c3cccc(OCc4ccc(Cl)c(C(F)(F)F)c4)c3)nc3sccn23)n1`: the growth in the assay with DU-145 prostate was -25% (active); in the assay with K-562 leukemia, 14.2%; with MALME-3M melanoma, 88.3%; in the assay on MDA-MB-231 breast, 84.4%; in the assay on RXF 393 renal it was 78%; with SF-268 CNS, 104%. Moreover, the growth was 95% in the assay on SF-295 CNS; 93.3% in the assay on SF-539 CNS; 66.9% in the assay on UACC-257 melanoma; 72.9% in the assay on M14 melanoma; -30.7% (active) with HCT-15 colon; 95.8% in the assay with HT29 colon. In addition, the growth in the assay with SNB-75 CNS is 108%; in the assay with SNB-19 CNS, 58.6%; with U251 CNS it was 98.3%; in the assay with PC-3 prostate, 86.5%; with SK-MEL-5 melanoma, 97.2%; with UACC-62 melanoma, 87.5%. The growth with LOX IMVI melanoma was -75.9% (active); with SK-MEL-28 melanoma it was 50.5%.

In the case of `CCOC(=O)C(=O)Nc1ccc2c(ccn2C(=O)c2cccc(F)c2)c1`, the growth in the assay on DU-145 prostate was 67.7%; with K-562 leukemia, 101%; in the assay with MALME-3M melanoma, 102%; in the assay on MDA-MB-231 breast, 107%; in the assay on RXF 393 renal it was 104%; with SF-268 CNS, 99%. Also, the growth in the assay on SF-295 CNS was 92%; with SF-539 CNS, 91.5%; with UACC-257 melanoma it was 99.1%; with M14 melanoma it was 95.3%; in the assay on HCT-15 colon, 95.8%; in the assay with HT29 colon, 101%. Besides, the growth with SNB-75 CNS was 74.3%; with SNB-19 CNS, 91.6%; in the assay with U251 CNS, 105%; in the assay on PC-3 prostate it was 99.6%; in the assay on SK-MEL-5 melanoma, 96.3%; in the assay with UACC-62 melanoma it was 93.5%. The growth in the assay with LOX IMVI melanoma was 96.3%; in the assay with SK-MEL-28 melanoma, 99.1%.
